The results in this text go back to PubChem BioAssay AID1117264 (The Scripps Research Institute Molecular Screening Center, 2014).

Out of some 89,000 compounds screened, about 440 (0.49%) were called active.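 The calls were made as follows: active = inhibition above the mean inhibition across all screened compounds plus 3 SD (cut at about 11% in these data); inactive = the rest.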 Only a selection was taken, and actives are over-represented in it overall.

The target in the experiment is RNA-editing ligase 1, mitochondrial (Trypanosoma brucei brucei) (UniProt P86926). The experiment is described as follows: T. brucei editing ligase REL1 blockade – biochemical, FRET fluorescence, primary screen (AID 1117264).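 Also: 0% = plate median of test wells and 100% = NSC42067 control.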 The settings on record: TbREL1 RNA ligation, at 9.66 µM, active compounds read high.
RNA-editing ligase 1, mitochondrial (Trypanosoma brucei brucei), sequence (P86926 whole entry, looked up): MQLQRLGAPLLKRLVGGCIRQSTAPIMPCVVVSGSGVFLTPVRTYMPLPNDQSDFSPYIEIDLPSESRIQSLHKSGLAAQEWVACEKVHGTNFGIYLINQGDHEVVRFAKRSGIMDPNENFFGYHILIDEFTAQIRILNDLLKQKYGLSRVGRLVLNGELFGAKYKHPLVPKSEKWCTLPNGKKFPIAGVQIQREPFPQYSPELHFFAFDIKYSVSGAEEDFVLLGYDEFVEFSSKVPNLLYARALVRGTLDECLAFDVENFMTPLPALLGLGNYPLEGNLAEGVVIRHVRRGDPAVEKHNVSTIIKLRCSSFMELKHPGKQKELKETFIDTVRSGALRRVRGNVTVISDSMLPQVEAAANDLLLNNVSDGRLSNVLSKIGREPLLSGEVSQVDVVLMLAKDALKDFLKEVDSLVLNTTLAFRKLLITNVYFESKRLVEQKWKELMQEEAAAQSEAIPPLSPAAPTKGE
On to `CCOc1cc2[nH]c(=O)n(Cc3ccc(C(=O)NCCCN4CCCC4=O)cc3)c(=O)c2cc1OCC`, for which the inhibition is -3.44% (inactive). `CCOc1ccc(-n2cnnn2)cc1S(=O)(=O)N1CCC(C)CC1C` (centres undefined): the inhibition is -0.48% (inactive).

On to `COc1ccc([N+](=O)[O-])cc1N(CC(=O)Nc1ccccc1C(=O)N1CCOCC1)S(C)(=O)=O`, for which the inhibition was -1.27% (inactive). Consider `O=C(Nc1nc(-c2ccco2)c(-c2ccco2)s1)c1ccco1`, for which the inhibition was 51.5% (active). On to `O=C(NNC1CC(=O)N(c2cccc(Cl)c2)C1=O)c1cccnc1` (centres undefined), for which the inhibition was 0.41% (inactive). Next, `O=C(NCc1ccccc1)C1c2ccccc2OCC(=O)N1C1CC1` (centres undefined): 4.12% (inactive); `CCOc1ccc(NC(=O)CN(C)CC(=O)NC(C)c2ccccc2)cc1OCC` (centres undefined): 2.99% (inactive); `COC(=O)[C@@]12CCCCC=C1N(CCc1ccc(Cl)cc1)C(=O)[C@H]2CC(=O)NCc1ccc(OC)c(OC)c1`: -3.3% (inactive). Consider `CCOC(=O)N1CCN(Cc2nc(Cc3cccc(C(F)(F)F)c3)no2)CC1`, for which the inhibition is 1.05% (inactive). Consider `CSc1ccc(C=Nn2c(-c3ccc(F)cc3)n[nH]c2=S)cc1`, for which the inhibition was -3.89% (inactive). Turning to `Cc1ccc(C(=O)Cc2nnc(C)s2)cc1`, the inhibition was -0.4% (inactive).

As to `CN1CCN(/N=C2/C(=O)Nc3ccc([N+](=O)[O-])cc32)CC1`, the inhibition is 11.2% (active). Next, `COc1ccccc1-n1cnc2cc(NS(=O)(=O)c3ccccc3)ccc21`: 0.63% (inactive).

For `COc1c(O)cc2oc(-c3ccc(O)c(O)c3)cc(=O)c2c1O`, the inhibition was 29.5% (active). On to `Cc1ccc(Nc2nc(N)nc(CN3CCN(Cc4ccccc4)CC3)n2)cc1Cl`, for which the inhibition is -4.51% (inactive). `COCc1c(N)c(C)nc(Cl)c1C#N`: the inhibition was 11.8% (active). On to `Cc1nc(Cl)c(C#N)c2c1CCCC2`, for which the inhibition was 8.75% (inactive). Consider `CCOC(=O)N1CCN(C(=O)c2ccccc2N(Cc2ccccc2)S(=O)(=O)c2ccc(OC)cc2)CC1`, for which the inhibition was -1.48% (inactive).

Take `CC(=O)c1c(C)oc2ccc(NS(=O)(=O)c3ccc(C(=O)O)cc3)cc12`: the inhibition was 2.43% (inactive). As for `CC1CCCCC12NC(=O)N(CC(=O)N1CCN(c3ccccc3)CC1)C2=O` (centres undefined), the figure is -1.93% (inactive); as for `O=C(CSc1nc2ccccc2nc1N1CCCCC1)N1CCN(S(=O)(=O)c2cccc([N+](=O)[O-])c2)CC1`, -1.26% (inactive). As for `C[C@H](NC(=O)c1[nH]cnc1C(=O)Nc1nccs1)c1ccccc1`, the figure is 2.49% (inactive); as for `CN(C)/C(=N\OC(=O)c1ccccc1)c1nonc1N`, 0.81% (inactive). With `O=C(Nc1cccc(F)c1)NC1CCCc2ccccc21` (centres undefined), the inhibition was 4.99% (inactive).
